Screening results: PubChem BioAssay, The Scripps Research Institute Molecular Screening Center
DAX1 inh-1: inhibitors of DAX1 repression of SF-1 activated StAR promoter; 1.1% of 370,000 active; HEK293T StAR-luciferase reporter, SF-1/DAX-1 repression relief; inhibition, % at 6.8 µM;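 active = inhibition above the mean over all tested compounds plus 3 SD, cut at about 3.6% in these data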;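 note: 0% = DAX-1 cells with DMSO and 100% = cells lacking DAX-1 with DMSO; higher inhibition means more luminescence from relief of DAX-1 repression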
ssDAF12 agonist: activators of S. stercoralis DAF-12 nuclear receptor | 1% of 370,000 active | AID 652126 | HEK293 ssDAF-12/GRIP1 lit1-tk-luc reporter, luminescence; % of 3 µM dafachronic acid response | activation, % at 6.8 µM;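 active = activation above the mean over all tested compounds plus 3 SD, cut at about 0.9% in these data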;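 note: 0% = DMSO-only wells and 100% = 3 µM delta7-dafachronic acid wells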
AHR activator: activators of human aryl hydrocarbon receptor; AHR-responsive luciferase reporter cells, luminescence; 2.5% of 320,000 active; P35869; AID 2796; activation, % at 5 µM; in the data active = activation above about 47%;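 note: 0% = vehicle wells and 100% = reference agonist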
hgDAF12 agonist: agonists of H. glycines DAF-12 nuclear receptor; AID 687014; 1.8% of 370,000 active; HEK293 GAL4-hgDAF12 UAS-luciferase reporter, agonist luminescence; normalized to butyrate control; activation, % at 6.8 µM;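 active = activation above a cutoff set at the mean of all screened compounds plus 3 SD, cut at about 10% in these data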;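 note: 0% = DMSO wells and 100% = sodium butyrate wells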
hcDAF12 agonist: H. contortus DAF-12 activation, primary screen; HEK293 hcDAF-12 lit1-tk-luc reporter, luminescence; 0% DMSO, 100% Δ7-dafachronic acid; activation, % at 6.8 µM; 1.4% of 370,000 active;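 active = activation above the mean of all tested compounds plus 3 SD, cut at about 5.5% in these data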;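 note: 100% = response to 3 µM Δ7-dafachronic acid high control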
DAX1 inh-2: inhibitors of human orphan nuclear receptor DAX1 (NR0B1). HEK293 Gal4-DAX1 luciferase reporter, luminescence. inhibition, % at 6.75 µM. 0.99% of 340,000 active. AID 504766;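 active = inhibition above the mean over all tested compounds plus 3 SD, cut at about 4.2% in these data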;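 note: 0% = DAX1-transfected cells with DMSO and 100% = empty-vector control cells with DMSO; inhibition shows as a rise in luminescence from relieved DAX1 repression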
AHR act confirm: confirmation of human aryl hydrocarbon receptor activators. shares compounds with AHR activator. human cells, AHR-responsive luciferase reporter, luminescence. activation, % at 9 µM. 87% of 2,300 active; in the data active = activation above about 49%;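 note: HepG2 hepatoma cells carrying a DRE-driven firefly luciferase reporter; 0% = vehicle wells and 100% = reference agonist wells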
PXR act counter: counter-screen for AHR activators: human PXR activators. activation, % at 11.6 µM. 88% of 2,300 active. shares compounds with AHR activator. cell-based PXR reporter, luciferase luminescence; in the data active = activation above about 11%;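 note: human hepatoma DPX-2 cells expressing full-length human PXR; 0% = DMSO and 100% = reference agonist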
Target sequence (O75469 whole entry, looked up): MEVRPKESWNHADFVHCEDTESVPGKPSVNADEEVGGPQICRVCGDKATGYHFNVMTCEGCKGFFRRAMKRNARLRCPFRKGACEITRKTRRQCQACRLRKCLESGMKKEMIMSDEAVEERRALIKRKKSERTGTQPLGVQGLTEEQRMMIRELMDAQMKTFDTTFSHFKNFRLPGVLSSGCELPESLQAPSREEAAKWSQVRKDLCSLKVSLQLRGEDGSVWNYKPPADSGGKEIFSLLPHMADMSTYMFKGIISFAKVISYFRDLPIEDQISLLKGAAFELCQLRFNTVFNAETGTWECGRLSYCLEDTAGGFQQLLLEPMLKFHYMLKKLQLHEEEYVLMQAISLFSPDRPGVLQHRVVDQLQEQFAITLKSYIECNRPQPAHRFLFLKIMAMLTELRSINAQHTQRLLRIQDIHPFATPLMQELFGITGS
The depositor's hits bear a star; x = no result shown. Sampled rows, rich in hits. Any-hit rate of the full collection: about 5.7%.

SMILES	DAX1 inh-1	ssDAF12 agonist	AHR activator	hgDAF12 agonist	hcDAF12 agonist	DAX1 inh-2	AHR act confirm	PXR act counter
C[C@@H]1CN([C@@H](C)CO)C(=O)CCCn2nncc2CO[C@@H]1CN(C)S(=O)(=O)c1ccc(-n2cccn2)cc1	-1	-1	x	1	1	2	x	x
Cc1nnc2c(NCC(C)c3ccccc3)nc3ccccc3n12 (centres undefined)	-1	0	x	1	-1	-1	x	x
Cc1ccc2cc3c(NC(=O)CC(C)C)nn(C)c3nc2c1	-1	-1	103*	-3	0	0	72*	x
O=c1c2cc(Cl)ccc2nc(-c2ccc([N+](=O)[O-])cc2)n1O	-1	-1	0	1	-1	0	x	x
[O-]/[N+](=C\c1ccccc1)c1ccc(Br)cc1	0	-1	88*	6	2	2	114*	14*
N#C/C(=C\c1ccc(-c2ccc(F)cc2)o1)C(=O)Nc1nc(-c2cccs2)cs1	0	0	142*	-1	4	-1	58*	22*
Cc1ccccc1-n1ncc(C(C)NC(=O)c2ccccc2)c1C (centres undefined)	-1	-2	4	1	0	2	x	x
O=C(Nc1nc2ccccc2s1)c1ccc(OCC2CCCO2)cc1 (centres undefined)	1	-1	112*	0	3	-3	69*	8
Cc1sc(NC(=O)C2CSC3(C)CCC(=O)N23)nc1-c1ccc(F)cc1 (centres undefined)	-2	0	151*	-3	5	1	101*	151*
CCN(Cc1ccncc1)C(=O)CCc1nnc(CCC2CCCCC2)o1	-1	-1	1	0	-2	1	x	x
CC1CN(c2nc(-c3ccc(Br)cc3)nnc2-c2ccccc2)CC(C)N1 (centres undefined)	0	0	87*	4	1	-1	47*	21*
O=C(NC1CCCC1)c1c(O)nc2sccn2c1=O	2	-1	85*	1	-1	0	114*	10
CC(=O)Nc1sc(C)c(C)c1C(=O)OCC(=O)N(CC(C)C)C1CCS(=O)(=O)C1 (centres undefined)	0	-1	0	-3	-2	-1	x	x
CC(OC(=O)c1ccc2ccccc2n1)C(=O)Nc1ccc(N2CCOCC2)cc1 (centres undefined)	0	0	16	2	2	-1	x	x
Nc1[nH]nc2nc(N3CCCC3)nc(-c3ccccc3)c12	1	-1	9	0	-1	0	x	x
CCc1nc2cc(C)nn2c2nc3ccccc3n12	0	-1	91*	5	-1	0	99*	30*
Cc1ccc2sc(NNC(=O)C3COc4ccccc4O3)nc2c1C (centres undefined)	0	-1	137*	1	4	-1	65*	48*
OCC1OC(Oc2c[nH]c3ccccc23)C(O)C(O)C1O (centres undefined)	-2	0	84*	-2	4	-1	26	8
NC(=O)c1oc2ccccc2c1NC(=O)c1ccc(F)cc1	-1	0	106*	1	2	1	77*	x
Cc1cnc(CNc2nc3cc(-c4ccccc4C)sc3c(=O)n2C)cn1	-1	-1	x	-1	-2	x	x	x
c1ccc2c(-c3nc(-c4ccncc4)no3)cccc2c1	0	-1	99*	3	1	1	114*	15*
Cc1ccc(NCc2ccccc2OCc2ccccc2F)cc1	-1	0	106*	3	0	1	82*	36*
CC(C)(C)NC(=O)CN(C(=O)CCN1CCCc2ccccc21)C(C)(C)C	0	0	8	-1	5	3	x	x
COc1cccc(OC)c1C(=O)Nc1nc2ccc([N+](=O)[O-])cc2s1	0	-1	81*	3	0	0	75*	9
Cc1ccccc1N(C)S(=O)(=O)c1nnc(NC(=O)c2ccco2)s1	-1	-1	-1	1	-1	0	x	x
SMILES	DAX1 inh-1	ssDAF12 agonist	AHR activator	hgDAF12 agonist	hcDAF12 agonist	DAX1 inh-2	AHR act confirm	PXR act counter
C=C1C(=O)O[C@@H]2C[C@@H](C)[C@@H]3C=CC(=O)[C@@]3(C)[C@@H](OC(C)=O)[C@H]12	-3	-2	81*	-11	-5	x	-14	283*
Brc1ccc(OCc2nnc3n2CCC3)cc1	-1	-1	-4	-2	0	-1	x	x
C=CCn1c(O)c(N=NC(=S)Nc2cccc(C)c2)c2ccccc21	-1	-1	123*	-1	-1	-2	78*	59*
CC(=O)Nc1ccc(/C=C/c2nc(-c3ccccc3O)n[nH]2)cc1	0	-2	81*	3	-2	0	104*	7
O=C(O)CCSc1ncnc2sc(-c3ccccc3)cc12	-2	-3	-12	-14	-5	0	x	x
CC(C)c1nc2ccc(NC(=O)C34CC5CC(CC(C5)C3)C4)cc2[nH]1	1	-1	-3	-2	0	1	x	x
COc1c2occc2c(OC)c2c(=O)cc(C)oc12	0	-1	104*	-3	-3	-1	77*	13*
CC(C)CC1NC(=O)C(CC(C)C)N(CO)C1=O (centres undefined)	0	-1	x	0	-1	-1	x	x
COc1ccc(-c2oc3ccc(N4CCOCC4)cc3c2C#Cc2ccc(N)cc2)cc1	-1	-2	95*	-1	-1	-1	52*	x
CC1CCCCC1NC(=O)Cn1cccc1C(=O)c1ccccc1 (centres undefined)	0	-1	5	3	-2	0	x	x
O=C(NNC(=O)C1CC1)c1cc2cc3ccccc3nc2s1	1	-1	110*	6	2	1	72*	12*
Cc1ccc(C(=O)NCCNc2nc3cc(C)c(C)cc3cc2C)cc1	0	-1	82*	3	0	0	77*	28*
O=C(O)COc1ccc(C(=O)Cc2ccc3c(c2)OCCCO3)c(O)c1	0	-1	-1	-1	-3	0	x	x
COc1cc(C(=O)N/N=c2/sc3ccccc3n2C)cc(OC)c1OC	0	-2	171*	-1	-1	0	82*	56*
COc1ccc(CCNC(=O)C(C)OC(=O)c2cccs2)cc1OC (centres undefined)	0	-1	1	-2	0	0	x	x
O=C(CCN1C(=O)/C(=C/c2ccccc2)SC1=S)NNC(=O)c1ccncc1	0	-1	120*	4	-1	1	15	5
Cc1cc(NC(=O)CN2CC(C)OC(C)C2)n(-c2nc3ccccc3s2)n1 (centres undefined)	x	x	14	x	x	1	x	x
COc1ccc2c(c1OC)C(=O)N1C2SC[C@H]1C(=O)NCCC(C)C (some centres undefined)	0	-1	1	-2	-1	0	x	x
COc1ccc(C(=O)Nc2nnc(Cc3ccc(OC)c(OC)c3)s2)c(OC)c1	-2	-2	-3	0	-2	-1	x	x
